# PubChem BioAssay
# Calls of active or inactive are those of the source.
# How the values were obtained:
# [1] = tested on: Plasmodium falciparum Sir2 (PF13_0152, Sir2A); assay: pfSir2 binders on small-molecule microarrays, primary screen, biochemical, small-molecule microarray, 635 nm fluorescence (AID 1098); conditions: small-molecule microarray binding, fluorescence 635 nm; higher = more signal;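 further: score merges spot fluorescence intensity with its signal-to-noise ratio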
# [2] = small-molecule microarray binders of probe aDKK1, primary screen, biochemical, biotinylated probe, 635/667 nm fluorescence (AID 1099); conditions: higher = more signal;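 further: score merges 667nm spot fluorescence with signal to noise across triplicate slides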
# [3] = small-molecule microarray binders of probe aCHRDL2, primary screen, biochemical, biotinylated probe, 635/667 nm fluorescence (AID 1100); conditions: higher = more signal
# [4] = splicing luciferase reporter signal modulators, primary screen, spliceosome inhibition project, cell-based, HEK293, splice +/- reporter (AID 1101); conditions: luminescence, 24 h, higher = more signal, called active from +8 up or from −8 down;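 further: HEK293 cells carrying a splicing-competent luciferase reporter gene; test concentration not given here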
# [5] = biological target: Fibroblast growth factor 10 (Homo sapiens) (UniProt O15520); assay: FGF10 binders on small-molecule microarrays, primary screen, biochemical, small-molecule microarray, 635 nm fluorescence (AID 1102); conditions: FGF10 binding, fluorescence 635 nm, higher = more signal
# Sequence of Fibroblast growth factor 10 (Homo sapiens) (O15520 whole entry, looked up): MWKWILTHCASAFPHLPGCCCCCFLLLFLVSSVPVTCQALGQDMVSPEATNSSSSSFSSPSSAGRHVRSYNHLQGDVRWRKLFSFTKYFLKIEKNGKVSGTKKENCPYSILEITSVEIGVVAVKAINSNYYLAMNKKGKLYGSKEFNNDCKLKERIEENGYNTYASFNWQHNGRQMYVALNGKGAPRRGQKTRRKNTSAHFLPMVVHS
# [6] = tested on: glycogen synthase kinase-3 (GSK3A per assay name; protocol says GSK3B); assay: GSK3 binders on small-molecule microarrays, primary screen, biochemical, small-molecule microarray, 635 nm fluorescence, GSK3A (AID 1103); conditions: small-molecule microarray binding, fluorescence 635 nm; higher = more signal; further: the record names both GSK3A and GSK3B
# [7] = biological target: Epidermal growth factor receptor (Homo sapiens) (UniProt P00533); assay: EGFR binders on small-molecule microarrays, primary screen, biochemical, small-molecule microarray, 635 nm fluorescence (AID 1104); conditions: EGFR binding, higher = more signal;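 further: score merges 667 nm emission intensity with spot signal to noise over triplicate slides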
# Sequence of Epidermal growth factor receptor (Homo sapiens) (P00533 whole entry, looked up): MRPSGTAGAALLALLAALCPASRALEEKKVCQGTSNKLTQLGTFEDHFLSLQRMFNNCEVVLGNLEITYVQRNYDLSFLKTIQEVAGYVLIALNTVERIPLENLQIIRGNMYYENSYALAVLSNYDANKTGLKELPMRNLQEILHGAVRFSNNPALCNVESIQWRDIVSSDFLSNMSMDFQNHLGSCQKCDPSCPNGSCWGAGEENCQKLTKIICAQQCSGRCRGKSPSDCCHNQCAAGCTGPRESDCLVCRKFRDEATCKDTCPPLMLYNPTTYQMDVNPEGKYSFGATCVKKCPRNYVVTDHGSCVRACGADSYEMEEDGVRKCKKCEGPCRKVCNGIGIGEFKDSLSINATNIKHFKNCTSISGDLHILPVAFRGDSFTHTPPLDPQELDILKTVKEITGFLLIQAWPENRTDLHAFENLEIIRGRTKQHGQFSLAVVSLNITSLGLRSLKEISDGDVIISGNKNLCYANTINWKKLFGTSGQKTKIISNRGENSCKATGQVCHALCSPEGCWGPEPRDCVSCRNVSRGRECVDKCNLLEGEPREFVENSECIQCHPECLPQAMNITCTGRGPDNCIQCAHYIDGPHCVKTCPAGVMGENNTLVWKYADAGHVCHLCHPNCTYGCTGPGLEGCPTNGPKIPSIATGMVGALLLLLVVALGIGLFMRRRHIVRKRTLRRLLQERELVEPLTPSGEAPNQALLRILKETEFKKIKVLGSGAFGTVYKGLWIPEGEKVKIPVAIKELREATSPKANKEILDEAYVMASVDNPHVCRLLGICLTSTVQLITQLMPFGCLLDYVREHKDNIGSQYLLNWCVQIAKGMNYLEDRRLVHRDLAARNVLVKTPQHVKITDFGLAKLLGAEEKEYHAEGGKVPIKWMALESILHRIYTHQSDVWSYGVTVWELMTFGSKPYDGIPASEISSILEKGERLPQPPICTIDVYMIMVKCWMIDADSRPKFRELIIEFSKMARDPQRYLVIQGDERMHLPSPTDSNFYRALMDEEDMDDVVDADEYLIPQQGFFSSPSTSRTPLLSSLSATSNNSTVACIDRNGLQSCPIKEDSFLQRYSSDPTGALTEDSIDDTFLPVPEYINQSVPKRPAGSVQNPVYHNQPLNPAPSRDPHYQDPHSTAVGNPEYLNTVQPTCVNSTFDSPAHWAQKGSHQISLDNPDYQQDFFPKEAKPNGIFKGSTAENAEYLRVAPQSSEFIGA
# [8] = biological target: Follistatin-related protein 3 (Homo sapiens) (UniProt O95633); assay: FSTL3 binders on small-molecule microarrays, primary screen, biochemical, small-molecule microarray, 635 nm fluorescence (AID 1105); conditions: FSTL3 binding, higher = more signal;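 further: score merges emission near 667 nm and signal to noise per printed spot across three slides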
# Sequence of Follistatin-related protein 3 (Homo sapiens) (O95633 whole entry, looked up): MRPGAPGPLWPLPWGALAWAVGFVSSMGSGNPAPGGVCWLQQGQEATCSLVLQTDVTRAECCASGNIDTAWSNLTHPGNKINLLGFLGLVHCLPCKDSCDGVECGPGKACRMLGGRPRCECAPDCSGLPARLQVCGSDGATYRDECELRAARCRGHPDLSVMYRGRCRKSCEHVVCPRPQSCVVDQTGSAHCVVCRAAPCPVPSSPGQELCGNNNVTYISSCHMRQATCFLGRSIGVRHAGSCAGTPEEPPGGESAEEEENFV
# [9] = biological target: Dickkopf-related protein 1 (Homo sapiens) (UniProt O94907); assay: DKK1 binders on small-molecule microarrays, primary screen, biochemical, small-molecule microarray, 635 nm fluorescence scan (AID 1106); conditions: DKK1 binding, higher = more signal;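 further: score merges emission near 667 nm with signal to noise over three replicate slides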
# Sequence of Dickkopf-related protein 1 (Homo sapiens) (O94907 whole entry, looked up): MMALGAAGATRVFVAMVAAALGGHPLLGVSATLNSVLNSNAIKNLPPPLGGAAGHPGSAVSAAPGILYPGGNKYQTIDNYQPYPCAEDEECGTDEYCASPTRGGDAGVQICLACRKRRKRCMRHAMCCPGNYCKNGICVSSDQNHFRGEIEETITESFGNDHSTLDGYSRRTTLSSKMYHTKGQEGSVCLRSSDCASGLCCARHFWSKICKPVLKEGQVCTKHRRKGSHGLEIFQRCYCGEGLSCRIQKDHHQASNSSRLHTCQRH
# [10] = tested on: Inhibin beta A chain (activin A); assay: INHBA (activin A) binders on microarrays, primary screen, biochemical, small-molecule microarray, 635 nm fluorescence scan (AID 1107); conditions: small-molecule microarray binding, higher = more signal;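 further: mouse activin A protein probed at 4.33 µg/mL on printed slides; score merges bound-protein fluorescence near 667 nm with spot signal-to-noise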
# [11] = tested on: Human papillomavirus type 1a protein E7 (residues 44-93); assay: HPV1a E7 fragment binders on microarrays, primary screen, biochemical, small-molecule microarray, residues 44-93, 635 nm fluorescence (AID 1108); conditions: small-molecule microarray binding, fluorescence 635 nm; higher = more signal;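 further: E7 fragment applied at 1 µg/mL in TBST for 1 h at 4 C; score combines spot fluorescence with its signal to noise ratio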
# [12] = modulators of HCV replicon luciferase signal, primary screen, HCV replication inhibitor project, Huh7 cells, luciferase reporter (AID 1109); conditions: 48 h, higher = more signal;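 further: huh7 hepatoma cells harbouring a luciferase neomycin HCV replicon reporter; luciferase luminescence as measure of HCV replicon replication; test concentration not given here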
# [13] = biological target: Left-right determination factor 2 (Homo sapiens) (UniProt O00292); assay: LEFTY2 binders on small-molecule microarrays, primary screen, biochemical, small-molecule microarray, 635 nm fluorescence scan (AID 1110); conditions: LEFTY2 binding, higher = more signal
# Sequence of Left-right determination factor 2 (Homo sapiens) (O00292 whole entry, looked up): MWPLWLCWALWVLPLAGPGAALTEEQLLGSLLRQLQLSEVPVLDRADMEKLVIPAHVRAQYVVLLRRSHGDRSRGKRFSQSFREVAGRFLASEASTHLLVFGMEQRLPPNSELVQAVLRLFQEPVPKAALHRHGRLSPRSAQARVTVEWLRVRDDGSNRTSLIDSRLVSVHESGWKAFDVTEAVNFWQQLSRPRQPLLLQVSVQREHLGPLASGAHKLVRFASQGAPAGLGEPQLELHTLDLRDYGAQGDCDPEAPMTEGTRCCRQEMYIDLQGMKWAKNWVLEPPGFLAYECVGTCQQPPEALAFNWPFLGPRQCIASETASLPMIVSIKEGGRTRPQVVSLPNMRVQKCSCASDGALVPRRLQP
# [14] = biological target: Calmodulin-1 (Homo sapiens) (UniProt P0DP23); assay: CALM1 binders on microarrays, EGTA buffer, profiling panel, biochemical, small-molecule microarray, Cy5-labelled CALM1 (AID 1111); conditions: Cy5-CALM1 binding fluorescence, higher = more signal;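 further: labelled calmodulin applied in Tris saline Tween buffer holding calcium plus EGTA and DTT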
# [15] = biological target: Calmodulin-1 (Homo sapiens) (UniProt P0DP23); assay: calcium-bound CALM1 binders on microarrays, profiling panel, artefact control for SMM control-protein annotation, biochemical, small-molecule microarray, Cy5-labelled CALM1, plus calcium (AID 1112); conditions: Cy5-CALM1 binding fluorescence, higher = more signal;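 further: score merges spot fluorescence with signal to noise from triplicate slides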
# [16] = small-molecule microarray binders of probe aWnt5a, primary screen, biochemical, biotinylated probe, 635/667 nm fluorescence (AID 1113); conditions: higher = more signal;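 further: score merges 667 nm fluorescence intensity with signal-to-noise per printed feature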
# [17] = small-molecule microarray binders of probe aShh, primary screen, biochemical, biotinylated probe, 635/667 nm fluorescence (AID 1114); conditions: higher = more signal;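 further: probe is biotin-labelled aShh protein from a stem cell growth factor screen; measures binding of labelled protein to compounds printed on the slide; score merges feature fluorescence at 667 nm with signal-to-noise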
# [18] = small-molecule microarray binders of probe aNog, primary screen, biochemical, biotinylated probe, 635/667 nm fluorescence (AID 1115); conditions: higher = more signal;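 further: probe is biotinylated aNog protein used at 0.15 µg/mL for 1 h at 4 C; z-score combines 667 nm fluorescence of each spot with its signal to noise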
# [19] = biological target: Torsin-1A-interacting protein 1 (Homo sapiens) (UniProt Q5JTV8); assay: LAP1 binders from COS7 cell lysate, primary screen, small-molecule microarray, 635/667 nm fluorescence (AID 1116); conditions: COS7-hLAP1 lysate binding, 635 nm fluorescence, higher = more signal
# Sequence of Torsin-1A-interacting protein 1 (Homo sapiens) (Q5JTV8 whole entry, looked up): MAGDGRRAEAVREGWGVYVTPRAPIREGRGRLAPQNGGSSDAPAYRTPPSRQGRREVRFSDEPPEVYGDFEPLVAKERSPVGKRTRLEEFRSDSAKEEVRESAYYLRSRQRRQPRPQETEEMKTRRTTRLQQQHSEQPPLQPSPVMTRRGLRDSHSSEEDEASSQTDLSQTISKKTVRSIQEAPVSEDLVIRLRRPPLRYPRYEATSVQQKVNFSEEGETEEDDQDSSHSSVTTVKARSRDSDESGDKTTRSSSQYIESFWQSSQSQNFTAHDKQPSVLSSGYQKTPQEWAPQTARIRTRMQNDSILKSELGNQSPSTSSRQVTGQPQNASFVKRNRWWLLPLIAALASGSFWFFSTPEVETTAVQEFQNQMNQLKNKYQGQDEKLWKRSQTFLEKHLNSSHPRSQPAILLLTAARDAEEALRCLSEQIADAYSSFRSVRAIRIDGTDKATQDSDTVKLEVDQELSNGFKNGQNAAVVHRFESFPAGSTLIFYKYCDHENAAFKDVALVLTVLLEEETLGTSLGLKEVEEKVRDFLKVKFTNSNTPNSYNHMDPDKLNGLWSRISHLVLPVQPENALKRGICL
# [20] = biological target: Alpha-bungarotoxin (Bungarus multicinctus) (UniProt P60615); assay: alpha-bungarotoxin binders on microarray, profiling panel, artefact control for SMM control protein annotation, biochemical, small-molecule microarray, Alexa647 label, 635/667 nm fluorescence (AID 1117); conditions: alpha-BTX-A647 binding fluorescence, higher = more signal
# Sequence of Alpha-bungarotoxin (Bungarus multicinctus) (P60615 whole entry, looked up): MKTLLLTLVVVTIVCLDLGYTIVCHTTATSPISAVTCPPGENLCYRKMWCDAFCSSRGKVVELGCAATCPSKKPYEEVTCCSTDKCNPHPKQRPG
Structure (SMILES),composite z-score [1],composite z-score [2],composite z-score [3],z-score [4],composite z-score [5],composite z-score [6],composite z-score [7],composite z-score [8],composite z-score [9],composite z-score [10],composite z-score [11],z-score [12],composite z-score [13],composite z-score [14],composite z-score [15],composite z-score [16],composite z-score [17],composite z-score [18],composite z-score [19],composite z-score [20]
C/C(=N\O)C(=O)NCCCCCNC(=O)OCc1ccccc1,0.807,-0.186,-0.472,-0.508 (inactive),0.554,0.777,0.479,1.03,0.497,0.102,0.63,-0.0365,0.516,0.169,-0.269,0.0115,-0.262,0.32,0.371,1.06
Cc1ccc([C@@H]2CC=C(C(=O)O)[C@H](c3ccccc3)N2S(=O)(=O)c2ccc(C)cc2)cc1,1.44,0.52,1.23,0.0744 (inactive),1.24,0.78,-0.755,0.0604,-1.69,-0.575,0.961,0.712,-0.23,2.35,0.535,0.0599,0.374,1.05,1.9,1.79
COc1ccc([Si](C)(C)[C@H]2[C@H](CCO)O[C@@]3(C(=O)N(Cc4ccccc4)c4ccc(N5C(=O)c6cccc7cccc5c67)cc43)[C@@H]2C)cc1,0.0883,0.153,0.633,-1.1 (inactive),-0.558,-0.636,-0.835,-0.574,-0.784,0.629,-0.137,-4.5,-0.681,0.793,0.906,-0.124,-0.0769,0.0936,0.461,0.524
O=C1c2ccccc2[C@](Cc2ccccc2I)(C(=O)NCc2ccccc2)[C@H](c2ccc(CO)cc2)N1Cc1ccccc1C(F)(F)F,0.74,0.606,1.11,-0.984 (inactive),-0.881,-1.42,-1.39,-1.27,-2.07,0.623,-0.32,0.344,-1.38,-0.027,0.988,-0.148,-0.0146,1.06,-0.08,-0.442
CO[C@@H]1COC(=O)[C@@H]2CCCN2C(=O)CC=C[C@@H](C)[C@H](OC)COC(=O)[C@@H]2CCCN2C(=O)CC=C[C@H]1C,1.29,-0.875,-1.33,-0.481 (inactive),0.546,0.171,0.992,1.19,1.27,1.43,-0.699,0.47,0.402,-1.35,-2.31,-0.156,-0.2,-0.201,-0.233,-1.09
COCCOC(=O)N1C(=O)[C@@]2(c3cc(C#CCC(C(=O)OC)C(=O)OC)ccc31)[C@H](C(=O)N1CCN(c3ncccn3)CC1)[C@H]1C(=O)O[C@H](c3ccccc3)[C@H](c3ccccc3)N1[C@@H]2c1ccc(O)cc1,1.25,0.2,0.733,-1.15 (inactive),0.589,0.845,0.279,0.698,0.0392,0.283,0.435,-0.513,0.394,1.22,0.601,0.0077,0.272,0.0574,0.518,1.71
